Results on four molecules are retold here after PubChem BioAssay (NCATS).

Unmarked numbers belong to inactive results. Results filed as inconclusive are left out. The list shows a part of the results. Active and inactive are the calls of the source. Unless noted, calls come from the whole dose curve; as a rule, active = well fitted curve in the direction sought with a large enough effect; inconclusive = small, poorly fitted or top-dose-only effect, or another doubt; inactive = no such curve, though single readings can be large; an effect the other way counts as inactive or inconclusive.

Experiment [1] deals with ATPase family AAA domain-containing protein 5 (Homo sapiens) (UniProt Q96QE3). The experiment can be described thus: HTS assay for small molecules that inhibit ELG1-dependent DNA repair in human embryonic kidney (HEK293T) cells expressing luciferase-tagged ELG1: Hit Confirmation (AID 624248). Note: potency is the fitted concentration of half-maximal effect; nearly all actives have a fitted effect of over 55% in size. Particulars: HEK293T ELG1-luciferase levels, luminescence; cells co-treated with 5-fluorouridine. In short, it runs like this: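 Suppression of ELG1-luciferase signal was read by ONE-Glo luminescence in HEK293T reporter cells after 16 h at 37 C co-treatment with compound and 5-fluorouridine as DNA-damaging agent.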
ATPase family AAA domain-containing protein 5 (Homo sapiens), sequence (Q96QE3 whole entry, looked up, the tested form may be a part): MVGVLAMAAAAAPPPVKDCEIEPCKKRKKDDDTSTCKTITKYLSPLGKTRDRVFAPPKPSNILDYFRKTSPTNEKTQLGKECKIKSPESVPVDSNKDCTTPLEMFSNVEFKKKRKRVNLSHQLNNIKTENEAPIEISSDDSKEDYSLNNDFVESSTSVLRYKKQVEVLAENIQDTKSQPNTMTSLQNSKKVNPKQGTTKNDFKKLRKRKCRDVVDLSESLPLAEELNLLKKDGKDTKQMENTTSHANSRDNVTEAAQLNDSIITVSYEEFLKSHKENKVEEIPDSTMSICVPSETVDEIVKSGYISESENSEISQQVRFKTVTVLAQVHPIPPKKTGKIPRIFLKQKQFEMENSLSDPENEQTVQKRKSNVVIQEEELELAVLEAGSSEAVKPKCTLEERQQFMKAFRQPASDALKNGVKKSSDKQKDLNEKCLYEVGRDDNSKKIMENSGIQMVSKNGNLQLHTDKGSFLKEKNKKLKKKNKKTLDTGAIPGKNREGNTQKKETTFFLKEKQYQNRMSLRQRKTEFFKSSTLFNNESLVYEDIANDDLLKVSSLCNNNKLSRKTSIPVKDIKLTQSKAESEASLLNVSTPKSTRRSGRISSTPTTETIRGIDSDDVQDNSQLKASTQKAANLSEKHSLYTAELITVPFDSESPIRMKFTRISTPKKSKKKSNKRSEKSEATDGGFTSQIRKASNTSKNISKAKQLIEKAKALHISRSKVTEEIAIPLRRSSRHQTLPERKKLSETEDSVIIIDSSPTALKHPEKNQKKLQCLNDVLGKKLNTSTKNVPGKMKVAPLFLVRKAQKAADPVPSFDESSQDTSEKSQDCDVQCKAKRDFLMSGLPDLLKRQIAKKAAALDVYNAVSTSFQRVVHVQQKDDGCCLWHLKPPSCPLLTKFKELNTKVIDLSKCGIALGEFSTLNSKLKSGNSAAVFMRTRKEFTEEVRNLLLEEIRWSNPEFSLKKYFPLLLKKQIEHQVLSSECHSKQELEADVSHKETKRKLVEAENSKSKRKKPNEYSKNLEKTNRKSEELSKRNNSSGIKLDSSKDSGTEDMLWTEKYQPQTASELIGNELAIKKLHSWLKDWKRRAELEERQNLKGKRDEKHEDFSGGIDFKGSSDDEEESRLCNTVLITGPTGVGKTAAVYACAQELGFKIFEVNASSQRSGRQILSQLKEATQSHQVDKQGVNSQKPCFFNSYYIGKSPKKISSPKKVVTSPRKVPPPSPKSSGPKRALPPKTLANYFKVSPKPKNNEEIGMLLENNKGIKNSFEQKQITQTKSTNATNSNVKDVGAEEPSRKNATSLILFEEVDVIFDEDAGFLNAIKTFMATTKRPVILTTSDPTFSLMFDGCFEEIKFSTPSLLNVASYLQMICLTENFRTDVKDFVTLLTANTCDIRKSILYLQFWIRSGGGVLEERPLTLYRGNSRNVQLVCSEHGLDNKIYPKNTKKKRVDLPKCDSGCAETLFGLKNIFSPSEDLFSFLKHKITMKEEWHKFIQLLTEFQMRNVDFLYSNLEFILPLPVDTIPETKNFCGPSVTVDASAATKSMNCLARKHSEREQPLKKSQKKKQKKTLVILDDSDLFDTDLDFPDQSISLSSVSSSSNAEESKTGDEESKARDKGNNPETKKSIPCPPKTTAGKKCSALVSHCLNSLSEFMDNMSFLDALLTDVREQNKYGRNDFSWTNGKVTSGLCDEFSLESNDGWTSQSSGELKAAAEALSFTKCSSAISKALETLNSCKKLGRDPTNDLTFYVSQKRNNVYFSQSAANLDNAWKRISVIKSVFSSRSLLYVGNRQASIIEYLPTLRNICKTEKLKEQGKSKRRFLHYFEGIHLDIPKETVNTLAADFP

Experiment [2] has the same target. The experiment can be described thus: qHTS screen for small molecules that inhibit ELG1-dependent DNA repair in human embryonic kidney (HEK293T) cells expressing luciferase-tagged ELG1: Hit Confirmation using MMS Stimulated ELG1 (AID 624249). Note: potency is the fitted concentration of half-maximal effect; nearly all actives have a fitted effect of over 60% in size. Particulars: HEK293T luciferase-tagged ELG1 level. An outline of the steps: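 HEK293T ELG1-luc, 2,000 cells/well; ~5 h post-seed: cpd + MMS (10 µM final); 16 h; luc read w/ Amplight.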
(In qHTS, concentration-response curves come from the screen itself.)

Experiment [3] can be described thus: qHTS screen for small molecules that inhibit ELG1-dependent DNA repair: Hit Confirmation with MMS Viability (AID 624251). Note: potency is the fitted concentration of half-maximal effect; nearly all actives have a fitted effect of over 60% in size. Particulars: Cell viability with MMS. In short, it runs like this: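 Luminescent ATP read-out (CellTiter-Glo) gives viability of ELG1-luc HEK293T cells exposed to compounds together with 10 µM methyl methanesulfonate for 16 h.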
Experiment [4] in a line: Cell Viability - H-4-II-E (AID 543).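 Note: cells exposed to compound for 40 hours; nearly all actives have a fitted effect of over 35% in size.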 Note: potency is the fitted concentration of half-maximal effect. Conditions: H-4-II-E rat hepatoma viability; series mostly up to 92.2 µM. An outline of the steps: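 Luminescent ATP signal (CellTiter-Glo) served as the viability read-out, with cytotoxicity seen as a concentration-dependent ATP drop. Cells were treated for 40 hours in complete medium. AC50 values derive from Hill-equation modelling.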

Experiment [5] can be described thus: Cell Viability - SH-SY5Y (AID 544).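 Note: potency is the fitted concentration of half-maximal effect; cells exposed to compound for 40 hours; nearly all actives have a fitted effect of over 55% in size.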 Particulars: SH-SY5Y neuroblastoma cell viability; viability change, negative = cytotoxic: at 92.2 µM (top of the series). In short, it runs like this:
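Luminescent ATP read-out (CellTiter-Glo) measures loss of viable SH-SY5Y neuroblastoma cells after 40 hr compound exposure at 37 °C. AC50 values derive from standard Hill modelling of qHTS concentration-response data.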

Experiment [6] can be described thus: Cell Viability - Renal Proximal Tubule (AID 545).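 Note: cells exposed to compound for 40 hours; nearly all actives have a fitted effect of over 40% in size.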 Conditions: renal proximal tubule cells viability; at 91.7 µM (top of the series), primary cells of rat origin unless noted. In short, it runs like this: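 Luminescent ATP signal (CellTiter-Glo) served as the viability read-out after 40 hr compound exposure of freshly isolated rat proximal tubule cells at 37 °C. Concentration-dependent ATP loss was fitted with the Hill equation to give AC50.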

Experiment [7] in a line: Cellular Toxicity (caspase-3) HUV-EC-C (AID 656). Conditions: HUV-EC-C cells, caspase-3 activation (apoptosis), vehicle = 0, 100 µM tamoxifen = 100%; series mostly up to 92.2 µM. An outline of the steps:
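qHTS; HUV-EC-C, 1000 cells/well; 5 hr settle, 16 hr cmpd, 37°C; Caspase-Glo 3/7, 20 min RT; luminescence. Norm: DMSO = 0%, tamoxifen 100 uM = 100%. Hill-fit AC50.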

Experiment [8] in a line: Cellular Toxicity (caspase-3) BJ (AID 658). Particulars: BJ fibroblasts, luminescence, normalized: DMSO 0%, staurosporine 100%; series mostly up to 91.7 µM. In short, it runs like this:
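Readout: Caspase-Glo 3/7 luminescence increase in BJ cells after 16 hr treatment at 37 °C. Staurosporine and tamoxifen served as positive controls; AC50 values came from Hill modelling of data normalized to DMSO and 10 uM staurosporine.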

A short description of experiment [9]: Cellular Toxicity (caspase-3) SK-N-SH (AID 661). Conditions: SK-N-SH caspase-3 activation, qHTS, DMSO as zero, staurosporine as full; series mostly up to 91.7 µM. An outline of the steps:
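Human neuroblastoma SK-N-SH, 1500 cells/well, 5 hr pre-incubation, then compound 16 hr, 37 °C. Caspase-Glo 3/7 reagent, 1 hr RT, luminescence. Norm. to DMSO/10 uM staurosporine; Hill-fit AC50.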

Experiment [10] in a line: Cellular Toxicity (caspase-3) H-4-II-E (AID 663).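 Note: cells exposed to compound for 16 hr before readout.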 Conditions: H-4-II-E rat hepatoma, scaled: DMSO 0%, 100 µM tamoxifen 100%; series mostly up to 92.2 µM. In short, it runs like this: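 Apoptosis induction is scored as increased luminescence from caspase 3/7 substrate cleavage in rat hepatoma H-4-II-E cells exposed to compound for 16 hr. Activity is scaled between DMSO and 100 uM tamoxifen.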

Experiment [11] in a line: Cellular Toxicity (caspase-3) NIH 3T3 (AID 666).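 Note: caspase signal read after 16 h compound exposure.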 Particulars: NIH 3T3 caspase-3 activation, apoptosis/toxicity, 0% DMSO, 100% is 100 µM tamoxifen; series mostly up to 92.2 µM. In short, it runs like this:
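Luminescence from aminoluciferin released by caspase-3/7 cleavage of a peptide substrate served as read-out. Mouse fibroblast NIH 3T3 cells were exposed to compounds over a concentration range for 16 hours, and AC50 values came from standard Hill modelling.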

The nature of experiment [12]: Cellular Toxicity (caspase-3) Renal Proximal Tubule (AID 667).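 Note: cells exposed to compound for 16 hours at 37 °C before detection.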 Particulars: renal proximal tubule cells; at 91.7 µM (top of the series), primary cells freshly taken from rat, solvent-only wells 0%, staurosporine 100% unless noted. An outline of the steps: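 AC50 derived by standard Hill fit of concentration-response data, normalized between DMSO basal and 10 uM staurosporine as 100% stimulation. Cells: primary rat kidney proximal tubule, 16 h treatment at 37 °C.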

Experiment [13] can be described thus: Cell Viability - LYMP2-001 (AID 921).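 Note: cells exposed to compound for 24 h at 37 °C; nearly all actives have a fitted effect of over 70% in size.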 Note: potency is the fitted concentration of half-maximal effect. Particulars: LYMP2-001 lymphoblastoid cell viability; series mostly up to 92.2 µM. An outline of the steps:
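Steps: seed 2500 lymphoblastoid cells/well; 5 hr, 37 C; add compound; 24 hr, 37 C; CellTiter-Glo reagent, 30 min room temperature; read luminescence. Concentration-response modeled by Hill equation for AC50.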

Experiment [14] is described as follows: MultiTox-Fluor Cytotoxicity Assay - LYMP1-001 - Dead Cells (AID 946). Note: potency is the fitted concentration of half-maximal effect. Particulars: LYMP1-001 lymphoblastoid cells, dead-cell protease fluorescence; series mostly up to 92.2 µM. In short, it runs like this:
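AC50 from Hill fit of concentration-response; data normalized to DMSO (basal) and 15 uM tetraoctylammonium bromide (100%). LYMP1-001 lymphoblastoid cells, 2500/well, 16 hr compound at 37 C; dead-cell protease fluorescence, Ex/Em 485/520.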

A short description of experiment [15]: Cell Viability - LYMP1-002 - Assay at 16 hr (AID 948).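 For activity change, negative = cytotoxicity: 0% = DMSO alone and full effect = 92 µM tetraoctylammonium bromide.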 Note: potency is the fitted concentration of half-maximal effect. Particulars: LYMP1-002 lymphoblastoid cell viability; series mostly up to 92.2 µM. An outline of the steps:
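Seed 2500 LYMP1-002 cells per well in complete medium and hold 5 hr at 37 C. Add compound across a concentration series and incubate 16 hr at 37 C. Add CellTiter-Glo, wait 30 min at room temperature, read luminescence.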

Experiment [16] can be described thus: MultiTox-Fluor Cytotoxicity Assay - LYMP1-002 - Dead Cells (AID 960). Note: potency is the fitted concentration of half-maximal effect; nearly all actives have a fitted effect of over 60% in size. Particulars: LYMP1-002 lymphoblastoid cells, dead-cell protease fluorescence; series mostly up to 46.1 µM. An outline of the steps:
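LYMP1-002 cells 2500/well; 5 hr 37 C pre-incubation; compound 16 hr 37 C; MultiTox-Fluor reagent 60 min RT; dead-cell fluor Ex/Em 485/520. Norm. to DMSO (0%) vs 15 uM tetraoctylammonium bromide (100%); Hill AC50.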

A short description of experiment [17]: MultiTox-Fluor Cytotoxicity Assay - LYMP1-003 - Dead Cells (AID 961). Note: potency is the fitted concentration of half-maximal effect; nearly all actives have a fitted effect of over 70% in size. Particulars: LYMP1-003 lymphoblastoid cells, dead-cell protease fluorescence; series mostly up to 92.2 µM. An outline of the steps: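 Human lymphoblastoid LYMP1-003 cells (2500/well) were treated with compounds for 16 hr at 37 C in complete medium. Dead-cell protease release was read by bis-AAF-R110 fluorescence (Ex/Em 485/520). AC50 came from Hill fits, normalized to DMSO and 15 uM tetraoctylammonium bromide.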

For experiment [18], the target named is Voltage-gated inwardly rectifying potassium channel KCNH2 (Homo sapiens) (UniProt Q12809). The experiment can be described thus: qHTS Assay for Small Molecule Inhibitors of the Human hERG Channel Activity (AID 588834).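 Note: potency is the fitted concentration of half-maximal effect; lower thallium flux fluorescence means stronger hERG block; nearly all actives have a fitted effect of over 50% in size.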 Conditions: U2OS BacMam hERG, FluxOR thallium flux fluorescence; series mostly up to 92.2 µM. An outline of the steps: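 hERG-BacMam U2OS, 2000 cells/well; 0.7X FluxOR loading 1 hr RT dark; cpd ~10 min 37 °C; stim buffer; FDSS fluorescence 2 min @ 1 s; AC50 Hill fit.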
Voltage-gated inwardly rectifying potassium channel KCNH2 (Homo sapiens), sequence (Q12809 whole entry, looked up): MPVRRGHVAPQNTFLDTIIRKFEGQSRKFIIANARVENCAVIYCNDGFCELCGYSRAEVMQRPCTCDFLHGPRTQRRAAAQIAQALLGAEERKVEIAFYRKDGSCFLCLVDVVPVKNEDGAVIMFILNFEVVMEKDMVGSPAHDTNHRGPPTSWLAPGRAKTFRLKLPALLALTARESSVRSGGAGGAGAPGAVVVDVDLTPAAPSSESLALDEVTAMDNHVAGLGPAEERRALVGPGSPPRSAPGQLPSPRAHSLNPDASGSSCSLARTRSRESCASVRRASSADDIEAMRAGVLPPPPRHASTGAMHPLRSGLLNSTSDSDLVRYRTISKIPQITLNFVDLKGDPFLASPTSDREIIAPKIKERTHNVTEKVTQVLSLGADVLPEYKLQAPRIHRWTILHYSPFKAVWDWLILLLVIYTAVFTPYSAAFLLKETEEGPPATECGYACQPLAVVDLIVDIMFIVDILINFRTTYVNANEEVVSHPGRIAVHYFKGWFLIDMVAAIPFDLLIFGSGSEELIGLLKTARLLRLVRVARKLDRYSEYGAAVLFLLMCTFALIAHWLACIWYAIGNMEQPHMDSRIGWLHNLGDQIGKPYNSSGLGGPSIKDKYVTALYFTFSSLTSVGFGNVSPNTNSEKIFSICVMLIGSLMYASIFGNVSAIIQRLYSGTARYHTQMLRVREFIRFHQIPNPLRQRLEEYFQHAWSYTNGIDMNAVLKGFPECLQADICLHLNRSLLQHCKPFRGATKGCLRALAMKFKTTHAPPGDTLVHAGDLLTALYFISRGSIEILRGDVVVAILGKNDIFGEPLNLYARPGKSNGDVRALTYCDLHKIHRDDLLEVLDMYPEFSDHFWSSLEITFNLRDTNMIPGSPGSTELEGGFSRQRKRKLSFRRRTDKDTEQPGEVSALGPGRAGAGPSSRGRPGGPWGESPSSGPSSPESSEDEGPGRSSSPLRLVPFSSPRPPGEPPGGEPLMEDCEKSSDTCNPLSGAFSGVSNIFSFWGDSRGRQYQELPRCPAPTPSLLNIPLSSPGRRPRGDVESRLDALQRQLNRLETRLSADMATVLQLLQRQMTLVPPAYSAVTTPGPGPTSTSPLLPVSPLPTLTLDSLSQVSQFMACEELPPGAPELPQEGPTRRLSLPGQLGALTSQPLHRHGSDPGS

Experiment [19] can be described thus: qHTS assay for small molecule disruptors of the mitochondrial membrane potential - 5 hr assay (AID 651755; calls by dose curve; note: nearly all actives have a fitted effect of over 40% in size; note: potency is the fitted concentration of half-maximal effect). Conditions: JC-1-type ratio dye; series mostly up to 92.2 µM. In short, it runs like this: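 HepG2, 2,000 cells/well, overnight attach; cpd or DMSO 5 hr, 37C/5% CO2; Mito-MPS 30 min 37C; fluor 490/535 + 540/590 nm.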
A short description of experiment [20]: qHTS assay for small molecule antagonists of the retinoid-related orphan receptor gamma (ROR-gamma) signaling pathway - cell viability counter screen (AID 720652; active = well fitted curve in the direction sought with a large enough effect in the repeat runs; an effect the other way counts as inactive or inconclusive;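 note: potency is the fitted concentration of half-maximal effect; compound exposure lasted 16 hr before ATP read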). Particulars: RORgamma reporter cell line viability counter screen; series mostly up to 92.2 µM. In short, it runs like this: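 Luminescence from CellTiter-Glo after 30 min at room temperature reported cellular ATP as the cytotoxicity measure. Cells were the CHO reporter line with doxycycline-induced ROR-gamma expression, exposed to compound for 16 hr at 37 C.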

As to `C[C@@]12CC[C@H]3[C@@H](CC[C@]4(O)C[C@H](O)CC[C@@]34C=O)[C@]1(O)CC[C@@H]2C1=CC(=O)OC1`, the values for the Potency in experiment [1], in [2] and in [3] were 1.07 µM (active), 756 nM (active) and 1.07 µM (active), respectively.

For the molecule `CCCCCCCCCc1ccc(O)cc1`, the Potency result in experiment [4], in [13] and in experiment [15] was “inactive” in each case. Further, the Potency was 12.6 µM (active) in experiment [5]; 39.8 µM (active) in experiment [14]; 25.1 µM (active) in experiment [16]; 39.8 µM (active) in experiment [17]; 31.6 µM (active) in experiment [18]; 16.8 µM (active) in [19]. Further, the Potency in experiment [20] is 66.8 µM (active). In experiment [6], the activity change, negative = cytotoxicity is -80.8% (active). Moreover, the result in [7], in experiment [8], in [9], in experiment [10] and in [11] was inactive. For the same molecule, the caspase-3 activation in experiment [12] is 172% (active).

In the case of `O=C1C(Cl)=C(Cl)C(=O)C(Cl)=C1Cl`, the Potency was 50.1 µM (active) in experiment [4]; 25.1 µM (active) in experiment [5]; 12.6 µM (active) in experiment [13]; 12.6 µM (active) in experiment [14]; 31.6 µM (active) in experiment [15]; 15.8 µM (active) in experiment [16]. The Potency in experiment [17] is 25.1 µM (active); in experiment [18], 44.7 µM (active); in [20] it was 23.7 µM (active). Besides, in experiment [6], the activity change, negative = cytotoxicity was -104% (active). The call in experiment [7], in experiment [8], in experiment [9], in experiment [10] and in experiment [11] was inactive. The caspase-3 activation in experiment [12] was -16.1%. Moreover, the Potency result in experiment [19] is “inactive”.

With `COC1CC(OC2CC[C@@]3(C=O)C4CC[C@]5(C)C(C6=CC(=O)OC6)CC[C@@]5(O)C4CC[C@]3(O)C2)OC(C)C1O` (stereo not given in full), the Potency is 0.706 µM (active) in experiment [1], 315 nM (active) in [2] and 0.397 µM (active) in experiment [3].
